The assay deals with Trypanosoma brucei. Description: Trypanosoma brucei 72 hour study. Type of assay: functional, organism-based. Further details: scale not given: in the data most compounds retested in dose-response had high values.

Here are results for 62 compounds from ChEMBL document CHEMBL3988442, “University of Dundee, Small-Polar-MMV Screening Library” (2021).

About 960 (1.5%) of roughly 66,000 compounds showed an effect of 50% or more. What follows is part of a selection rich in strong results, with near analogues and random picks from the rest.

Turning to `CCOc1ccc(C(=O)N2CCCC(c3nccn3C)C2)cc1OCC` (configuration not stated), the “Percent Effect” value (30 µM, 30.03 µM) turned out to be -33.07%.
On to `Cl.O=C(NCc1ccccc1)C1=NOC2(CCNC2)C1` (configuration not stated), for which the “Percent Effect” value (30 µM, 30.03 µM) is given as 2.25%.
For the compound `CC(C)c1nnc2ccc(N3CCC(C(=O)Nc4nccs4)CC3)nn12`, the “Percent Effect” value (30 µM, 30.03 µM) came out at 61.33%.
On the same count and under the same terms, in the case of `Cc1cc(N2CCC(N(C)C(=O)c3ccccc3F)CC2)nc(C)n1` it was -12.35%.
The same measure, in the same setting: in the case of `Cc1cnn(CCNCc2nc(Cc3ccccc3)no2)c1` it was -8.184%.
With `O=C(O)C(F)(F)F.O=C1COC2(CCN(CC3CC3)CC2)CN1c1ccsc1`, where the note is “30.3 µM, […]”, the “Percent Effect” value is -336%.
Take `O=C(O)c1ccccc1-c1c(-c2ccccc2)ncn1C[C@H]1CCCN1`: the “Percent Effect” value (30 µM, 30.03 µM) is 7.799%.
On to `Cc1nnsc1C(=O)NCc1nn(C)c2c1CCCC2`, for which the “Percent Effect” value (30 µM, 30.03 µM) is 10.26%.
For `Cn1nc(C(=O)NCc2cccnc2)c2c1CCS(=O)(=O)C2`, the “Percent Effect” value (30.3 µM, […]) is given as -19.1%.
`CC(C)CN1CCC(NC(=O)c2ccc(F)cc2F)CC1`: the “Percent Effect” value (30 µM, 30.03 µM) is given as -0.8337%.
Regarding `O=C(NCCC1COc2ccccc2O1)c1ccc(-c2cc[nH]n2)nc1` (configuration not stated), for the setting “30 µM, 30.03 µM”, the “Percent Effect” value is 51.23%.
Same read-out and setting: the figure for `CNc1cc(C)nc(N2C[C@H](C3CC3)[C@@H](N)C2)n1` is 85.5%; for `Cc1nccc(N[C@H]2CN(C(=O)CN3CCCC3=O)C[C@@H]2C(C)C)n1` it is -19.05%.
For the compound `CN(C)C(=O)[C@]12CCCN(CC3CC3)C[C@H]1CN(c1ccccn1)C2.O=C(O)C(F)(F)F.O=C(O)C(F)(F)F`, the “Percent Effect” value (30.3 µM, […]) is on record as 0.08001%.
With `Cc1cc(-c2cnc(NCc3ccncc3)nc2C(C)C)on1`, the “Percent Effect” value (30.3 µM, […]) is given as 23.52%.
For `Cc1cc(F)c(S(=O)(=O)NCC(C)(C)N)cc1F.Cl`, the “Percent Effect” value (30 µM, 30.03 µM) stood at -16.06%.
Still for that read-out and setting: in the case of `Cc1ccc(-c2nc(CNS(=O)(=O)N(C)C)[nH]c2-c2ccccn2)cc1` it was -19.21%.
Regarding `COc1ccccc1CN1CCN(CCN2CCOC2=O)CC1`, the “Percent Effect” value (30 µM, 30.03 µM) was determined as -64.53%.
Consider `NC(=O)NCC1CCCCN1C(=O)c1cc(F)cc(F)c1` (configuration not stated), for which the “Percent Effect” value (30.3 µM, […]) is -17.02%.
Turning to `COc1cccc(-c2noc(C3CCN(Cc4ccccc4F)C3)n2)c1.Cl` (configuration not stated), under “30.3 µM, […]”, the “Percent Effect” value was -18.78%.
On to `COc1ccccc1OCCNS(=O)(=O)N1CCOCC1`, for which, where the note is “30 µM, 30.03 µM”, the “Percent Effect” value is -16.37%.
On the same count and under the same terms, the figure for `O=C(NCCSCc1cccs1)C1CCCN(C(=O)N2CCCC2)C1` (configuration not stated) is -13.33%.
The same measure, in the same setting: the figure for `O=C(NCCSCc1ccc(Br)s1)C1CCCN(c2cnccn2)C1` (configuration not stated) is -0.7253%; for `O=C(NCCSCc1ccc(Br)s1)C1CCCN(C(=O)c2cccs2)C1` (configuration not stated) it is 59.17%.
For `COc1ccc(OCC(=O)NS(=O)(=O)c2ccc(Br)s2)cc1`, the “Percent Effect” value (10 µM) is -20.86%.
In the case of `Cc1ccc2c(n1)N(Cc1ccncc1)CCN(S(C)(=O)=O)C2.O=C(O)C(F)(F)F.O=C(O)C(F)(F)F`, the “Percent Effect” value (30 µM, 30.03 µM) is recorded as -12.2%.
Regarding `COCCn1cc2c(n1)C(CNCc1ccsc1)OCC2.O=C(O)C(F)(F)F` (configuration not stated), the “Percent Effect” value (30.3 µM, […]) is -36.05%.
For `CCC(=O)N1CCC2(CC1)CC(CC(=O)N(C)C)c1ccc(F)cc12` (configuration not stated), the “Percent Effect” value (30.3 µM, […]) was -4.762%.
Turning to `Nc1ncc(CN2CCC(O)(c3ccccc3F)CC2)cn1`, the “Percent Effect” value (30.3 µM, […]) was -5.013%.
Regarding `COCC1CN(Cc2ccoc2)Cc2nn(C)cc21.O=C(O)C(F)(F)F` (configuration not stated), the “Percent Effect” value (30 µM, 30.03 µM) is recorded as 26.18%.
Still for that read-out and setting: in the case of `CN(C)S(=O)(=O)c1ccc(-c2nc(C#N)c(NC(C)(C)C)o2)o1.Cl` it was 94.64%.
On to `CCNc1nc(-c2cccnc2)c(-c2ccnc(NCCO)n2)s1`, for which, where the note is “30.3 µM, […]”, the “Percent Effect” value turned out to be 9.967%.
In the case of `CCc1cc(N2C[C@H](C3CC3)[C@@H](N)C2)nc(N2CCCC2)n1`, the “Percent Effect” value (30 µM, 30.03 µM) was 72.1%.
For `CC(C)Nc1ccnc(N2Cc3cnc(C(C)(C)C)nc3C2)n1`, the “Percent Effect” value (30 µM, 30.03 µM) is reported as -43.35%.
Take `Cc1cc2c(=O)n3c(nc2s1)CCN(C(=O)c1nn(C)cc1Cl)CC3`: for the setting “30.3 µM, […]”, the “Percent Effect” value was -11.28%.
Turning to `NC(=O)COc1ccc(C2NC(=O)CN2Cc2ccc(Br)cc2)cc1` (configuration not stated), where the note is “30 µM, 30.03 µM”, the “Percent Effect” value is recorded as -15.28%.
On to `O=C(CN1C[C@H]2C[C@H](OCc3ccccc3)C[C@H]2C1)N1CCOCC1`, for which the “Percent Effect” value (30.3 µM, […]) is given as -15.88%.
Consider `Cc1ccc(CN2CC3(CCN(C(=O)c4cscn4)C3)C2)o1.O=C(O)C(F)(F)F`, for which, for the setting “30 µM, 30.03 µM”, the “Percent Effect” value is recorded as -9.237%.
For the compound `COc1ccccc1CNC(=O)Cn1ncc2c1c(C)nn2C`, where the note is “30 µM, 30.03 µM”, the “Percent Effect” value is given as 68.66%.
`CC(C)C[C@H](NC(=O)Cn1ccc2c(Cl)cccc21)C(=O)O`: under “30 µM, 30.03 µM”, the “Percent Effect” value is -31.2%.
Consider `COc1ncc(CN(CCCN2CCOCC2)Cc2ccc(C)o2)cn1.O=C(O)CC(O)(CC(=O)O)C(=O)O`, for which, where the note is “30.3 µM, […]”, the “Percent Effect” value is -12.51%.
On the same count and under the same terms, the figure for `CN(C)C1COC2(CCN(Cc3nccs3)CC2)C1.O=C(O)C(F)(F)F.O=C(O)C(F)(F)F` (configuration not stated) is -5.42%.
For `Cl.Cl.O=C(NCc1cncc2c1CCN(C1CCOC1)C2)c1ccco1` (configuration not stated), the “Percent Effect” value (30.3 µM, […]) is recorded as -14.18%.
Same read-out and setting: in the case of `CN1CCCC[C@@H]2[C@H]1[C@@H](c1ccccc1)CCN2C(=O)c1ccccc1` it was 97.59%; in that of `Br.Cc1c(NC(=O)CN2CCN(C3CCCC3)C(=O)C2)cnn1C`, -20.91%.
With `Cc1ccc(S(=O)(=O)N2CCC(S(=O)(=O)c3nncn3C)CC2)cc1C`, the “Percent Effect” value (30 µM, 30.03 µM) stood at -15.11%.
The same measure, in the same setting: the figure for `CC(C)N1CCC2(CC1)CC(NCc1ccccn1)c1ccccc1O2.O=C(O)C(F)(F)F.O=C(O)C(F)(F)F.O=C(O)C(F)(F)F` (configuration not stated) is 2.75%; for `Cc1cc(C2NC(=O)CN2Cc2ccc(Br)cc2)cc(C)c1O` (configuration not stated) it is 94.42%.
The same measure, in the same setting: in the case of `CCC1(CO)CCCN(Cc2nccn2Cc2ccccc2)C1` (configuration not stated) it was -5.033%; in that of `CCc1nnc2n1CCN(C(=O)CCOc1ccc(C)cc1C)C2`, -30.52%; in that of `COc1ccc(CN2CCC3(CCCN(c4ncc(F)cn4)C3)C2)cc1.O=C(O)C(F)(F)F` (configuration not stated), 46.33%.
With `CC1=N[C@@]2(CC[C@@H]3CN(Cc4ccccc4C)C[C@@H]32)C(=O)N1CC1CC1.O=C(O)C(F)(F)F`, the “Percent Effect” value (30.3 µM, […]) was -63.56%.
As to `Cc1nc(Cc2ccc(F)cc2)cc(C2COCCN2)n1.Cl` (configuration not stated), the “Percent Effect” value (30.3 µM, […]) stood at 101%.
On to `Cc1ccsc1CN(Cc1cccnc1)C1CC(C)(C)NC(C)(C)C1.O=C(O)CC(O)(CC(=O)O)C(=O)O`, for which, for the setting “30.3 µM, […]”, the “Percent Effect” value is listed as 61.32%.
Consider `CC1(C)CN(C(CNC2=NCCN2)c2ccc(Cl)cc2)CCO1.I` (configuration not stated), for which the “Percent Effect” value (30 µM, 30.03 µM) is 11.29%.
Still for that read-out and setting: in the case of `NC(=O)C1CN(C(=O)Nc2cc(Cl)cc(Cl)c2)CCO1` (configuration not stated) it was 103.3%; in that of `Cc1nc[nH]c1CN1CCN(C(=O)CN2CCCC2)[C@H]2CS(=O)(=O)C[C@H]21`, 8.106%.
On to `Cn1nccc1C(=O)N1CC[C@]2(C[C@H](OCc3ccccn3)CO2)C1.O=C(O)C(F)(F)F`, for which the “Percent Effect” value (30.3 µM, […]) was -48.61%.
For `COCC1CN(C(=O)Nc2cc(Cl)cc(Cl)c2)CCO1` (configuration not stated), the “Percent Effect” value (30.3 µM, […]) is recorded as -16.88%.
The same measure, in the same setting: in the case of `CN(C)c1cccc(C2CCCN2CCCN2CCOC2=O)c1` (configuration not stated) it was 100.6%.
On the same count and under the same terms, the figure for `CCOC(=O)C1CC2(CCCCC2)N2CCC(=O)N12` (configuration not stated) is -30.31%.
Consider `CN(C)C(=O)CN1CCC(c2c(C(N)=O)sc3ncccc23)C1` (configuration not stated), for which, for the setting “30.3 µM, […]”, the “Percent Effect” value is recorded as -20.96%.
